According to PubChem BioAssay AID686979 (National Center for Advancing Translational Sciences (NCATS), 2013):
Values joined by “and” are separate entries in the source; they are usually repeats but may differ in a detail not shown here. Identical values can stand only once. The campaign covered roughly 420,000 compounds. About 50,000 (12%) were called active. Roughly 26% stayed inconclusive and do not appear here. This is one part of a sample in which actives are shown more often than they occur. Values without a mark were called inactive. Calls follow the shape of the dose curve; as a rule, active = well fitted inhibition curve with a large enough effect; inconclusive = small, poorly fitted or top-dose-only effect; inactive = flat fitted curve, though single readings scatter.

assay: qHTS for Inhibitors of human tyrosyl-DNA phosphodiesterase 1 (TDP1): qHTS in cells in presence of CPT; details: chicken DT40 Tdp1-/-;hTDP1 cells + 20 nM CPT, ATP luminescence, 48 h; series mostly up to 46.2 µM; activity change, negative = growth inhibition: at the top concentration; also: nearly all actives have a fitted effect of over 55% in size
Outline: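 Chicken DT40 Tdp1-/- cells stably complemented with human TDP1 were seeded at 400 cells/well in medium containing 20 nM camptothecin, exposed to pin-transferred compounds, and grown at 37 °C for at least 48 hr. Viability was read as ATP luminescence.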
% is scaled to controls: 0 for no effect and ±100 for the full control effect; potency is read from the fitted curve at half-maximal effect.

SMILES	Potency	activity change, negative = growth inhibition
CCCNC(=O)C1(C)CCN1C(=O)Cc1ccc(-c2ccccc2)cc1 (centres undefined)	16.4 µM (active)	
COCCN1CCN(C(=O)c2sc3ncnc(NCC4CCCO4)c3c2C)CC1 (centres undefined)		6.09%
Cc1ccc(OCC(=O)Oc2ccccc2[N+](=O)[O-])cc1		9.02%
CC(C)NC(=O)NC(=O)CSc1nnc(-c2ccccc2F)n1N		-22.8%
CCOCCCn1c(SCC(=O)Nc2ccc(CC)cc2)nc2ccccc2c1=O	14.6 µM (active)	
Cc1ccc(SC(CC(=O)c2ccc(C(C)(C)C)cc2)C(=O)O)cc1 (centres undefined)	3.66 µM (active)	
Cc1c(CN2CCC(n3nccc3NC(=O)CCc3ccccc3)CC2)cnn1C		-2.41%
CCn1c(O)c(N=NC(=O)c2cccc(S(=O)(=O)N3CCCCC3)c2)c2ccccc21	14.6 µM (active)	
CCOc1ccc(S(=O)(=O)N2CCC(C(=O)NCC(=O)Nc3cccc(Cl)c3C)CC2)cc1		-15.3%
O=C(COC(=O)c1ccccc1)Nc1ccccc1Sc1ccccc1		-2.56%
COc1cncc(-c2cnc3sc(NCCc4ccccn4)nn23)c1	13 µM (active)	
O=C(CN1CCN(C2CCCCC2)CC1)Nc1ccccc1N1CCCCC1	29.1 µM (active)	
O=C(Nc1ccc(Cl)c(C(F)(F)F)c1)C1Cc2c(-c3ccccc3Oc3ccccc3)ccnc2O1 (centres undefined)	18.4 µM (active)	
O=C(Cc1ccc(Br)cc1)NCCc1ccccc1		-16.5%
COc1ccc(C(=O)NCC2CCCO2)cc1S(=O)(=O)NCc1ccc(Cl)cc1 (centres undefined)	inactive	
Cc1ccc(-c2cc(-c3coc4ccccc4c3=O)c3c(n2)-c2cc(Cl)ccc2OC3)cc1		0.49%
COc1cccc(NC(=O)Cn2c(=O)cc(C)c3c(C)nn(-c4cccc(F)c4)c32)c1		-23.6%
CCCOc1ccc(N2CC(C(=O)Nc3ccccn3)CC2=O)cc1 (centres undefined)		-0.824%
Nc1nc(SCc2cccc(Br)c2)n[nH]1		-13.6%
O=C(CSc1nnc(CNC(=O)c2ccccc2)n1-c1ccc(F)cc1)Nc1ccccc1F		-13.6%
CCS(=O)(=O)c1ccc(C(=O)NC)c(Cl)c1Cl		1.89%
N#C/C(=C\c1cccc(F)c1)c1nc(-c2cc3c(ccc4ccccc43)oc2=O)cs1		-15%
Cc1ccc(-c2cnc(C(O)c3cccc(C)c3C)[nH]2)cc1 (centres undefined)		-25.5%
CCOc1cc(C(=O)O)ccc1OCCOc1ccccc1		11.7%
Cc1ccc(N2C(=O)CC(Sc3ncn[nH]3)C2=O)cc1 (centres undefined)	5.17 µM (active)	
COCc1cc(C)n(CC(=O)NCC2CCCO2)c(=O)c1C#N (centres undefined)		-0.925%

SMILES	Potency	activity change, negative = growth inhibition
Cc1ccc2c(cnn2C(=O)CCC(=O)NC2CCCC2)c1		0.0617%
O=C(NCc1cccc(Cl)c1)C1=CC=CN2CCS(=O)(=O)N=C12		-1.14%
Cc1c(NC(=O)CSc2nnc(-c3cccnc3)n2N)c(=O)n(-c2ccccc2)n1C		4.52%
CCOC(=O)N1CCC(NC(=O)c2cnn(-c3cccc(C)c3)c2C2CCN(C(=O)OC(C)(C)C)CC2)CC1	23.1 µM (active)	
CCc1c(C)nc(N)n2c(SCC(=O)NC3CCCCC3)nnc12		-9.06%
CC(C)(C)c1ccc(C(=O)N2CCC(C(=O)N3CCCCC3)CC2)cc1		-27.5%
CC1(c2ccc(Cl)cc2)NC(=O)N(CC(=O)c2ccc3c(c2)OCO3)C1=O (centres undefined)		-26.1%
Cc1cc(=O)[nH]c(SCc2ccc(Cl)cc2)n1		-0.663%
CNC[C@H]1Oc2c(NC(=O)C3CCCCC3)cccc2C(=O)N([C@H](C)CO)C[C@@H]1C		11.7%
Cc1cc(-c2nnc(SCC(=O)Nc3ccc(F)cc3)n2N)n[nH]1		-11.5%
O=C(N/C(=C\c1ccc(O)cc1)C(=O)N1CCCCC1)c1ccccc1		-0.525%
O=c1n(Cc2cccc(C(F)(F)F)c2)c2ccccc2c2nc(-c3ccccc3)nn12	23.1 µM (active)	
CCCN(Cc1cc2cccc(C)c2[nH]c1=O)S(C)(=O)=O		-2.17%
CSc1ccc(S(=O)(=O)N2CCC(C(=O)NCc3ccncc3)CC2)cc1		0.718%
Cc1ccc(NC(=O)C(c2ccccc2)N2CCN(C(=O)c3ccco3)CC2)cc1 (centres undefined)		-20.2%
Cc1cc(/C=N/Nc2ccc([N+](=O)[O-])cn2)c(C)n1-c1cccc(C(=O)O)c1		-21.9%
COc1ccc(NC(=O)c2cnc(Nc3ccc(C)c(Cl)c3)c3ccccc23)cc1OC		-3.58%
COc1cc(C(=O)NCCOC(=O)c2cccc(N(C)C)c2)cc(OC)c1OC		7.13%
Cc1ccc(N2C(=O)C3C4C=CC(CC4)C3C2=O)cc1Cl (centres undefined)		-2.58%
O=C(CN1C(=O)CCn2nc(-c3ccccc3)cc21)NCc1ccccc1		-2.41%
N#Cc1ccc(-c2nc3c(Cl)cc(C(F)(F)F)cn3c2Cc2ccccc2C(F)(F)F)cc1		-1.15%
O=C(CSc1nc2[nH]c(=O)[nH]c(=O)c2s1)Nc1cccc(F)c1		0.666%
CC(=O)N1CCc2cc(Br)cc(S(=O)(=O)CCC(=O)Nc3c(C)n(C)n(-c4ccccc4)c3=O)c21		-6%
O=[N+]([O-])c1cccc(/C=N/Nc2ncc(Br)cn2)c1		-2.55%
COc1cccc(OCC(=O)NCCS(=O)(=O)N2CCN(c3ccccc3)CC2)c1		-18.7%
Cc1cc(N/N=C\c2ccc(Br)cc2)nc(-n2nc(C)cc2C)n1	1.64 µM (active)	

SMILES	Potency	activity change, negative = growth inhibition
COc1ccccc1N(CC(=O)N/N=C(\C)c1ccccc1O)S(=O)(=O)c1ccc(C)cc1		-94.3%
CC(C)OC(=O)c1ccc(NCc2cc(O)ccc2O)cc1Cl	2.91 µM (active)	
COc1ccccc1OC(C)C(=O)Nc1ccc(S(=O)(=O)Nc2nccs2)cc1 (centres undefined)		2.34%
O=C1c2ccccc2NC(c2ccccc2O)N1NS(=O)(=O)c1ccccc1 (centres undefined)		-5.28%
CCCC1NC(=O)NC(C)=C1C(=O)OCC (centres undefined)		13.2%
Cc1cc(C)cc(NC(=O)NC2CCN(CC(=O)Nc3cccc(Cl)c3C)CC2)c1		-18%
COc1ccccc1-n1nnnc1S(=O)(=O)Cc1ccc(Cl)cc1	5.8 µM (active)	
COC(=O)c1sccc1NC(=O)c1ccc(Cl)cc1		-0.881%
Cc1ccc(/C=C/C(=O)Nc2ccc([N+](=O)[O-])c(NC(=O)/C=C/c3ccc(C)o3)c2)o1	11.6 µM (active)	
O=C(c1cccnc1NCc1ccccc1)N1CCOCC1		-0.352%
Cc1ccc(/C=N/NC(=O)C2=NNC(c3ccccc3)(c3ccccc3)C2)c(O)c1	4.61 µM (active)	
Cc1cccc(N=C2SC(C)CN2C(=O)CN2C(=O)NC3(CCCC3)C2=O)c1 (centres undefined)		1.26%
O=C(CN1C(=O)C2C3C=CC(C3)C2C1=O)NCC1COc2ccccc2O1 (centres undefined)		2.17%
Cc1oc2ncnc(N3CCCCC3)c2c1C(=O)N1CCN(c2cccc(Cl)c2)CC1	16.4 µM (active)	
COC(=O)c1c(C)[nH]c(C(=O)NCCc2ccc(S(N)(=O)=O)cc2)c1C		-0.0885%
CN(C)c1ccc(S(=O)(=O)NCC(=O)NCC2CCCCC2)cc1[N+](=O)[O-]		3.18%
COc1ccc(CCNC(=O)CN2C(=O)COc3ccc(S(=O)(=O)N4CCCC4)cc32)cc1OC		-11%
CC(=O)c1ccc(S(=O)(=O)NCc2nnnn2-c2ccccc2)cc1		-17.2%
Clc1ccccc1CSc1nncn2c1cc1occc12		-7.58%
COc1ccc(NC(=O)C2Cc3c(-c4ccc5c(c4)OCO5)ccnc3O2)cn1 (centres undefined)	4.11 µM (active)	
Cc1ccc(CNC(=O)CSc2c(C)cnc3c2c(=O)n(C)c(=O)n3C)cc1		2.07%
CC(C)[C@@H](C(=O)O)N(Cc1cccc(CN([C@H](C(=O)O)C(C)C)S(C)(=O)=O)c1)S(C)(=O)=O		-12.6%
COc1ccc(C(=O)Nc2cccnc2)cc1C(=O)Nc1cccnc1		-4.05%
COc1ccc(N2CCN(S(=O)(=O)c3cc(Br)cnc3N)CC2)cc1		20.1%
O=C1CCC(C(=O)OCC(=O)Nc2ccc(OC(F)F)cc2)=NN1		3.87%
O=[N+]([O-])c1ccc(N2CCNCC2)cc1NCc1cccnc1		-7.77%

SMILES	Potency	activity change, negative = growth inhibition
NC(=O)c1ccc(Nc2ccc3c(c2)CCC3)c([N+](=O)[O-])c1		2.21%
CCC1S/C(=N/N=C/c2ccco2)NC1=O (centres undefined)		6.02%
Cc1ccc(NC(=O)[C@H](Cc2ccccc2)NC(=O)C2CCNCC2)cc1		-4.44%
Cc1nn(Cc2ccc(F)cc2)c(C)c1NC(=O)c1noc2c1CCc1ccccc1-2	25.9 µM (active) and 4.61 µM (active)	
CCCC(=O)N1CCC(CCC(=O)NC2CC2)CC1		12.6%
COC(=O)C1NN=C(C(=O)c2ccc(Br)cc2)C1c1cccc(Br)c1 (centres undefined)		6.78%
Cc1cc(C)n2nc(C(=O)N3CCN(Cc4ccc5c(c4)OCO5)CC3)nc2n1		2.69%
CC(=O)NCCNC(=O)c1cc(-c2cccc3ccccc23)nc2ccccc12		-3.86%
COc1ccc(C2CC(=O)NC(=O)C2)cc1		7.32%
COc1ccc(-c2ccc(=O)n(CC(=O)Nc3ccc(Br)cc3F)n2)cc1		-8.26%
COc1cccc(CNC(=O)CSc2c3c(nc4cc(Cl)ccc24)CCCC3)c1	23.1 µM (active)	
COc1cccc(/C=C/C(=O)Nc2ccc3c(c2)OCCO3)c1	inactive	
Cc1ccc(NC(=O)C(C)Sc2nnc(C3CC3)n2C2CC2)cc1S(=O)(=O)N1CCOCC1 (centres undefined)		-20.8%
CNC(=S)NNC(=O)c1sccc1OCc1ccccc1		-5.88%
CCOC(=O)c1cc(-c2sc(NC(=O)c3ccccc3)nc2C)n(Cc2ccccc2)n1	16.4 µM (active)	
Cc1ccc(S(=O)(=O)N(C)C)cc1NC(=O)COC(=O)/C=C/c1cccs1		-18.7%
COc1ccc(CCNC(=O)CN2C(=O)CCSc3ccccc32)c(OC)c1		28.7%
Cc1noc(C)c1CSCC(=O)Nc1nc2ccc(Oc3ccccc3)cc2s1		-8.95%
CNc1cc(-c2c(OC)cccc2OC)ncn1		-8.09%
CCNC(=O)C1(C)CCCN(C(=O)c2ccc3ccccc3n2)C1 (centres undefined)		-17.1%
Cc1cccc(N2CCN(S(=O)(=O)c3ccc(-c4cc(C)no4)s3)CC2C)c1 (centres undefined)		5.36%
COC(=O)c1ccc(NCc2cc(O)ccc2O)cc1	4.61 µM (active)	
C#CCN(N(C)c1ncc(C(F)(F)F)cc1Cl)S(=O)(=O)c1ccc2ccccc2c1		-15.9%
Cc1cc(C(=O)Nc2nnc(C3CC3)s2)c(C)s1		1.29%
O=C(Nn1c(-c2ccc(Cl)cc2)nc2ccccc2c1=O)c1cccnc1Cl		4.95%
CN(C)S(=O)(=O)N1CCC(Oc2cccc(C(=O)NCCCC3CCCC3)c2)CC1	18.4 µM (active)	
